According to PubChem BioAssay (EPA / NIEHS):
Results filed as inconclusive are left out. Some compounds were tested as several samples or in several runs, with calls that do not always agree. The source made the active and inactive calls. The calls were made as follows, unless noted: active = hit-call score of the fitted dose curve at least 0.9, where 1 is the maximum; inactive = score below 0.9.

Tests used:
[1] = biological target: human Vitamin D Receptor (VDR), VDR (gene 7421) (UniProt P11473); experiment: ATG_VDR_TRANS: Attagene TRANS-FACTORIAL HepG2 Assay for human Vitamin D Receptor (VDR) (AID 2283022; active = hit-call score of the fitted dose curve at least 0.9, where 1 is the maximum)
Procedure, shortened: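 Transactivation by an exogenous VDR-Gal4 chimera in transiently transfected HepG2 cells was measured as reporter transcript level 24 hours after chemical treatment. RT-PCR products were analysed by capillary electrophoresis and fitted in the positive direction relative to DMSO.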

[2] = BSK_3C_SRB: Viability Assessment in the BioMAP Diversity Plus: 3C Assay (AID 2283023); conditions: primary human endothelial cells (HUVEC);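 also: fitted both ways against DMSO so a hit may be signal rise or drop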
Procedure, shortened: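 Cytotoxicity readout in parallel HUVEC 3C cultures: after 24 h compound exposure, cells fixed with 10% TCA, stained with 0.1% SRB and read at 560 nm. Gain or loss relative to DMSO fitted.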

[3] = read-out: Matrix Metallopeptidase 1 (MMP1), MMP1 (gene 4312); experiment: BSK_BE3C_MMP1: BioMAP Diversity Plus: BE3C Assay for Matrix Metallopeptidase 1 (MMP1) Biomarker Activity (AID 2283024); conditions: primary human bronchial epithelial cells; actives raise or lower the signal
Procedure, shortened: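 In this multiplexed primary-cell system, human bronchial epithelium received chemicals for 24 h before an ELISA for MMP1. Values reflect bidirectional fits normalised to the DMSO baseline.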

[4] = BSK_3C_Vis: BioMAP Diversity Plus: 3C Assay for Morphology Visualization (AID 2283025); conditions: primary human endothelial cells (HUVEC);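 also: fitted both ways so gain or loss versus DMSO counts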;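 as to AC50: light microscopy image of cell morphology used as background control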
Procedure, shortened: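 Light-microscopy morphology readout, 24 h exposure, human primary umbilical vein endothelium; analysed relative to DMSO with bidirectional fitting.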

[5] = read-out: Pselectin, SELP (gene 6403); experiment: BSK_4H_Pselectin: BioMAP Diversity Plus: 4H Assay for Pselectin Biomarker Activity (AID 2283026); conditions: primary human endothelial cells (HUVEC); actives raise or lower the signal
Procedure, shortened: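 Bidirectional fits against DMSO gave the endpoint. Cells: primary human umbilical vein endothelium, chemical-treated for 24 h before ELISA detection of P-selectin.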

[6] = BSK_4H_SRB: Viability Assessment in the BioMAP Diversity Plus: 4H Assay (AID 2283027); conditions: primary human endothelial cells (HUVEC);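 also: cells exposed to compound for 24 h before staining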;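 as to AC50: curves fitted both ways versus DMSO so AC50 may be loss or gain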
Procedure, shortened: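 Cytotoxicity read-out in primary human endothelial cells: after 24 h compound exposure, cells were TCA-fixed (10%), stained with 0.1% SRB and absorbance taken at 560 nm. Values fitted in both directions relative to DMSO.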

[7] = BSK_BE3C_SRB: Viability Assessment in the BioMAP Diversity Plus: BE3C Assay (AID 2283028); conditions: primary human bronchial epithelial cells;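 also: measured 24 h after chemical dosing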;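 as to AC50: fitted both ways so AC50 may mark signal gain or loss versus DMSO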
Procedure, shortened: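 Cytotoxicity read-out: SRB (0.1%) staining of TCA-fixed (10%) human lung bronchial epithelial cells, absorbance 560 nm, 24 h post-dosing. Curves fitted both directions relative to DMSO.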

[8] = read-out: Thrombomodulin, THBD (gene 7056); experiment: BSK_3C_Thrombomodulin: BioMAP Diversity Plus: 3C Assay for Thrombomodulin Biomarker Activity (AID 2283029); conditions: primary human endothelial cells (HUVEC); actives raise or lower the signal
Procedure, shortened: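 In a multiplexed primary-cell system, human umbilical vein endothelium received chemical and was assayed 24 h later for thrombomodulin by ELISA. Parallel cultures were SRB-stained (0.1% SRB after 10% TCA fixation, read at 560 nm) to flag cytotoxicity.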

[9] = read-out: Urokinase-type plasminogen activator receptor (uPAR), PLAUR (gene 5329); experiment: BSK_4H_uPAR: BioMAP Diversity Plus: 4H Assay for Urokinase-type plasminogen activator receptor (uPAR) Biomarker Activity (AID 2283030); conditions: primary human endothelial cells (HUVEC); actives raise or lower the signal
Procedure, shortened: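 uPAR level read by ELISA on HUVEC cultures (BioMAP 4H) 24 h post-dosing, analyzed for gain or loss relative to DMSO. Parallel SRB staining assessed overt cytotoxicity.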

[10] = read-out: Vascular endothelial growth factor receptor 2 (Homo sapiens) (UniProt P35968); experiment: BSK_4H_VEGFRII: BioMAP Diversity Plus: 4H Assay for Vascular endothelial growth factor receptor 2 (VEGFR2) Biomarker Activity (AID 2283031); conditions: primary human endothelial cells (HUVEC); actives raise or lower the signal;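 as to AC50: cell-surface VEGFR2 protein level quantified by ELISA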
Procedure, shortened: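 Measured by ELISA after 24 h of compound treatment: VEGFR2 on primary human umbilical vein endothelial cells, fitted in both directions relative to DMSO. Parallel cultures received SRB staining (560 nm) for overt cytotoxicity.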

Measured: AC50

human Vitamin D Receptor (VDR), VDR (gene 7421), sequence (P11473 whole entry, looked up, the tested form may be a part): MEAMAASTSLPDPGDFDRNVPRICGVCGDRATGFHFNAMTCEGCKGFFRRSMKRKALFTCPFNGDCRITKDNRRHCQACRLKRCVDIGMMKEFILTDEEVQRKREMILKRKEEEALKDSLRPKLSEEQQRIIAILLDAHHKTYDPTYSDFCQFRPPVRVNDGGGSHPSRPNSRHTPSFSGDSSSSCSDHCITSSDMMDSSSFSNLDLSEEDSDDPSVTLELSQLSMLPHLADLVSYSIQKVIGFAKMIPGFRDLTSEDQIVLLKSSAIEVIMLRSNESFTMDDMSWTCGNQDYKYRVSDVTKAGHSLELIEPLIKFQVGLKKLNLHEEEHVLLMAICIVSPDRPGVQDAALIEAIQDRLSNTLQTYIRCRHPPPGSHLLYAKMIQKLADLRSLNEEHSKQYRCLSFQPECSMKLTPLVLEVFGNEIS

CC(C)=CCC/C(C)=C/COC=O
inactive: [1]

O=C=NC1CCC(CC2CCC(N=C=O)CC2)CC1 (stereo not given)
active: [4] 37.5 µM
inactive: all other assays above

C=COCCOCCOCCOC=C
inactive: [1]

CC(C)c1ccc(C(C)C)cc1
active: [2] 30.5 µM | [4] 37.8 µM | [5] 31 µM | [6] 30.7 µM | [9] 30.9 µM | [10] 33.3 µM
inactive: [1] | [3] | [7] | [8]

CC(C)=CCO
inactive: [1]

COC(C)CCO (stereo not given)
inactive: [1]

Cc1ccc2ccccc2n1
inactive: [1]

CCCCCCCCCCCCCCCCCC(=O)OCC(CC)CCCC (stereo not given)
inactive: all assays above

C=O
inactive: [1]

C=CC(=O)OCC(O)COc1ccccc1 (stereo not given)
inactive: [1]

CC(C)c1cccc(O)c1
inactive: [1]

O=C1OC2(c3cc(Br)c(O)c(Br)c3Oc3c2cc(Br)c(O)c3Br)c2c(Cl)c(Cl)c(Cl)c(Cl)c21
active: [2] 3.57 µM | [3] 0.546 µM | [4] 8.63 µM | [5] 2.19 µM | [6] 3.51 µM | [7] 0.608 µM | [8] 13.2 µM | [9] 1.34 µM
inactive: [1]

Nc1cc([N+](=O)[O-])ccc1O
active: [3] 0.15 µM
inactive: [1] | [2] | [3] | [5] | [6] | [7] | [8] | [9] | [10]

CC(C)OP(=O)(CP(=O)(OC(C)C)OC(C)C)OC(C)C
inactive: [1]

COc1ccc(O)cc1
inactive: [1]

O=C1CCCCCCCCCCCCCCO1
active: [2] 27.1 µM | [4] 14.4 µM | [5] 27.6 µM | [6] 27.4 µM | [7] 9.72 µM | [8] 20 µM | [9] 23.7 µM
inactive: [1] | [3] | [10]

O=C(COc1ccc(Cl)cc1)N1CCN(Cc2ccc3c(c2)OCO3)CC1
inactive: [1]

CO[Si](CCCn1c(=O)n(CCC[Si](OC)(OC)OC)c(=O)n(CCC[Si](OC)(OC)OC)c1=O)(OC)OC
inactive: [1]

Cc1ccccc1C=O
inactive: [1]

O=C(O)c1ccc([N+](=O)[O-])cc1
inactive: all assays above

CCc1ccc(C=O)cc1
inactive: [1]

CCCCCCCCCCCCCCCC(=O)OC[C@H](O)[C@H]1OC(=O)C(O)=C1O
inactive: [1]

CCCCC(CC)COCCC#N (stereo not given)
inactive: all assays above

CNCCCC12CCC(c3ccccc31)c1ccccc12
inactive: [1]

COc1ccc(Cl)cc1C
inactive: [1]

CCCCC(CC)COC(=O)/C=C\C(=O)OCC(CC)CCCC (stereo not given)
inactive: all assays above

CCCC(C)C=O (stereo not given)
inactive: [1]

CCCC1CCC(=O)O1 (stereo not given)
inactive: [1]

O=C(O)C[C@H](O)C[C@H](O)/C=C/c1c(C2CC2)nc2ccccc2c1-c1ccc(F)cc1
active: [2] 0.0713 µM | [4] 3.47 µM | [5] 0.152 µM | [6] 0.847 µM
inactive: all other assays above

CC(C)C1CCC(O)CC1 (stereo not given)
inactive: [1]

O=Nc1ccc(Nc2ccccc2)cc1
inactive: [1]

O=C1C(c2[nH]c3ccc(S(=O)(=O)O)cc3c2O)=Nc2ccc(S(=O)(=O)O)cc21
inactive: [1]

CC(=O)Nc1ccc(C)cc1C
inactive: [1]

Nc1cccc(S(=O)(=O)c2cccc(N)c2)c1
inactive: [1]

c1ccc2sc(SN(C3CCCCC3)C3CCCCC3)nc2c1
active: [2] 6.8 µM | [3] 6.54 µM | [4] 8.8 µM | [5] 5.21 µM | [10] 5.07 µM
inactive: [1] | [6] | [7] | [8] | [9]

Nc1cc([N+](=O)[O-])ccc1Cl
inactive: all assays above

C=C[C@@H](C)CCC=C(C)C
inactive: [1]

CC(=O)/C=C/C1=C(C)CCCC1(C)C
inactive: all assays above

CC1COc2ccccc2N1C(=O)C(Cl)Cl (stereo not given)
active: [2] 7.57 µM | [4] 5.21 µM | [5] 4.69 µM | [6] 2.79 µM
not listed: [3]
inactive: all other assays above

NCCNCCN
not listed: [1] | [4]
inactive: all other assays above

COC(=O)c1ccc(C)cc1
inactive: all assays above

COc1cc(C=O)ccc1OC(=O)C(C)C
not listed: [4]
inactive: all other assays above
